The source of these data is PubChem BioAssay (NCI).

The panel holds about 83,000 compounds, 20% with a hit somewhere; the sample as a whole holds those more often.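 For each line, cells grew in 96-well plates with the test compound present at a single concentration for 48 hours.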 Values without a mark were called inactive. Calls of active or inactive are those of the source. How the source made its calls: active means growth percent below 10; inactive means the rest.

Assay in all cases: NCI-60 one-dose screen, 48 h (100 = growth as untreated, 0 = no growth, -100 = all killed)
One assay has as its system SK-MEL-2 melanoma. Particulars: 10 µM unless noted.
In the next assay the test system is EKVX NSCLC. The note with it: 10 µM unless noted.
For another assay, the system named is SN12C renal. The note with it: 10 µM unless noted.
A further assay concerns UO-31 renal. The note with it: 10 µM unless noted.
The subject of another assay is TK-10 renal. Particulars: 10 µM unless noted.
For the next assay, the system named is ACHN renal. The note with it: 10 µM unless noted.
The next assay concerns CAKI-1 renal. Particulars: 10 µM.
The next assay relates to A498 renal. The note with it: 10 µM unless noted.
The test system of another assay is CCRF-CEM leukemia. The note with it: 10 µM unless noted.
For the next assay, the system named is MOLT-4 leukemia. The note with it: 10 µM unless noted.
For another assay, the system named is RPMI-8226 leukemia. Particulars: 10 µM unless noted.
For the next assay, the system named is OVCAR-8 ovarian. Particulars: 10 µM unless noted.
The next assay concerns OVCAR-5 ovarian. Particulars: 10 µM unless noted.
The next assay has as its system OVCAR-4 ovarian. Particulars: 10 µM unless noted.
Another assay deals with SK-OV-3 ovarian. The note with it: 10 µM unless noted.
The subject of a further assay is IGROV1 ovarian. Particulars: 10 µM unless noted.
In the next assay the test system is HS 578T breast. The note with it: 10 µM unless noted.
A further assay has as its system NCI/ADR-RES ovarian. The note with it: 10 µM unless noted.
The subject of the next assay is SR leukemia. The note with it: 10 µM unless noted.
Another assay deals with OVCAR-3 ovarian. The note with it: 10 µM unless noted.

On to `O=C(Cn1cc(CN2C(=O)c3ccc([N+](=O)[O-])cc3C2=O)nn1)Nc1ccccc1Br`, for which the growth in the assay with SK-MEL-2 melanoma is 114%; in the assay with EKVX NSCLC, 105%; in the assay on SN12C renal, 103%; in the assay on UO-31 renal it was 88.1%; with TK-10 renal, 104%; in the assay with ACHN renal, 108%. Further, the growth is 103% in the assay with CAKI-1 renal; 101% in the assay on A498 renal; 95.1% with CCRF-CEM leukemia; 105% in the assay on MOLT-4 leukemia; 102% in the assay on RPMI-8226 leukemia; 116% with OVCAR-8 ovarian. For the same molecule, the growth is 106% in the assay on OVCAR-5 ovarian; 113% in the assay with OVCAR-4 ovarian; 90.5% in the assay on SK-OV-3 ovarian; 97.5% with IGROV1 ovarian; 110% in the assay with HS 578T breast; 99.3% in the assay with NCI/ADR-RES ovarian.

In the case of `COc1cc(/C=N/Nc2ccnc3cc(Cl)ccc23)cc(OC)c1O`, the growth in the assay with SK-MEL-2 melanoma is 119%; with EKVX NSCLC, -71.8% (active); in the assay with SN12C renal, -64.7% (active); in the assay with UO-31 renal, -96.4% (active); in the assay with TK-10 renal it was -69.6% (active); with ACHN renal, -98.2% (active). For the same molecule, the growth in the assay with CAKI-1 renal is -93% (active); in the assay on A498 renal, 99.5%; with CCRF-CEM leukemia, 9.72% (active); in the assay with MOLT-4 leukemia, -13% (active); with SR leukemia, -23.9% (active); with OVCAR-8 ovarian, -56% (active). The growth with OVCAR-5 ovarian was -5% (active); in the assay on OVCAR-4 ovarian it was -50.2% (active); in the assay with SK-OV-3 ovarian, 109%; in the assay on IGROV1 ovarian it was -83.8% (active); with HS 578T breast it was -38.8% (active); in the assay on NCI/ADR-RES ovarian it was 2.57% (active).

For the molecule `Cc1ccc(-c2cc(-c3ccc(N(C)C)cc3)n3c(n2)nc2ccccc23)cc1`, the growth in the assay on SK-MEL-2 melanoma is 16%; in the assay on EKVX NSCLC, 57.9%; in the assay with SN12C renal, 62.8%; with UO-31 renal, 41.8%; in the assay on TK-10 renal, 61.1%; in the assay with ACHN renal it was 49.3%. For the same molecule, the growth with CAKI-1 renal is 59.3%; in the assay with A498 renal, 15.6%; with CCRF-CEM leukemia it was 54.8%; in the assay on MOLT-4 leukemia, 38.9%; in the assay with RPMI-8226 leukemia it was 36.2%; in the assay with OVCAR-8 ovarian, 54.2%. For the same molecule, the growth was 109% in the assay with OVCAR-5 ovarian; 60.9% with OVCAR-4 ovarian; 81.3% in the assay on SK-OV-3 ovarian; 86.2% with IGROV1 ovarian; 83% in the assay on HS 578T breast; 56.7% in the assay with NCI/ADR-RES ovarian.

Take `CC(C)C(=O)Nc1ccc(-c2nc(-c3cccc(O)c3)c(-c3ccnc(Br)c3)[nH]2)cc1`: the growth in the assay on SK-MEL-2 melanoma is 44.1%; in the assay with EKVX NSCLC, 80.6%; with SN12C renal, 63.5%; with UO-31 renal, 24%; in the assay on TK-10 renal it was 81.1%; in the assay on ACHN renal it was 64.2%. The growth in the assay on CAKI-1 renal was 45.1%; in the assay with A498 renal, 37.4%; in the assay on CCRF-CEM leukemia, 17.3%; with MOLT-4 leukemia, 9.54% (active); with SR leukemia, -3.9% (active); in the assay on OVCAR-8 ovarian it was 49.5%. In addition, the growth in the assay on OVCAR-5 ovarian is 84.3%; in the assay on OVCAR-4 ovarian, 43.4%; in the assay with SK-OV-3 ovarian it was 54.5%; with OVCAR-3 ovarian it was 56.1%; in the assay on HS 578T breast, -12% (active); in the assay with NCI/ADR-RES ovarian, 92.3%.

In the case of `Cn1cc(-c2nn3cc(-c4ccncc4)nc3s2)c2cc(Cl)ccc21`, the growth is 76% in the assay with SK-MEL-2 melanoma; 33.4% in the assay on EKVX NSCLC; 61.2% in the assay with SN12C renal; 43.4% in the assay with UO-31 renal; 116% in the assay with TK-10 renal; 60.5% in the assay on ACHN renal. The growth in the assay on CAKI-1 renal was 51.3%; with A498 renal, 89.7%; in the assay with CCRF-CEM leukemia it was 10.5%; in the assay on MOLT-4 leukemia, 2.31% (active); in the assay with SR leukemia, -4.53% (active); with OVCAR-8 ovarian it was 14.6%. Further, the growth in the assay on OVCAR-5 ovarian was 66.8%; in the assay with OVCAR-4 ovarian it was 78.6%; in the assay with SK-OV-3 ovarian, 89.5%; in the assay with HS 578T breast, 49.8%; with NCI/ADR-RES ovarian, 32.4%.

Take `Oc1ccc(CSc2nnc(-c3ccncc3)n2-c2ccccc2)c2cccnc12`: the growth in the assay on SK-MEL-2 melanoma was 29.7%; in the assay on EKVX NSCLC, 48.2%; in the assay on SN12C renal, 11%; in the assay with UO-31 renal, 9.11% (active); in the assay with TK-10 renal, 34.1%; in the assay on ACHN renal, 14.4%. Besides, the growth in the assay with CAKI-1 renal is 15.7%; in the assay on A498 renal, 44%; in the assay with CCRF-CEM leukemia it was 13.1%; with MOLT-4 leukemia, 20.1%; with SR leukemia, 35.6%; in the assay on OVCAR-8 ovarian, 18.3%. The growth in the assay on OVCAR-5 ovarian was 45.7%; with OVCAR-4 ovarian, 17%; in the assay on SK-OV-3 ovarian it was 9.36% (active); in the assay on IGROV1 ovarian it was 8.84% (active); in the assay with OVCAR-3 ovarian it was 5.81% (active); in the assay with HS 578T breast it was 15.4%. The growth in the assay with NCI/ADR-RES ovarian was 9.52% (active).

Consider `Cc1ccc(NC(=O)c2cccc(CN3CCN(C)CC3)c2)cc1Oc1ccc(-c2[nH]nc3ncnc(N)c23)cc1`, for which the growth with SK-MEL-2 melanoma was 73.8%; in the assay on EKVX NSCLC it was 97.5%; in the assay with SN12C renal it was 80%; with UO-31 renal it was 93.3%; in the assay with TK-10 renal it was 93.5%; in the assay with ACHN renal, 92.6%. For the same molecule, the growth with CAKI-1 renal was 59.3%; in the assay with A498 renal it was 89.2%; in the assay with CCRF-CEM leukemia, 47%; in the assay on MOLT-4 leukemia, 0.353% (active); in the assay on SR leukemia, 6.56% (active); with OVCAR-8 ovarian, 83.1%. For the same molecule, the growth in the assay on OVCAR-5 ovarian was 80.8%; in the assay with OVCAR-4 ovarian, 81.9%; in the assay with SK-OV-3 ovarian it was 78.8%; in the assay on OVCAR-3 ovarian, 79.6%; with HS 578T breast, 64.2%; in the assay on NCI/ADR-RES ovarian, 101%.

On to `CCOC(=O)Nc1cccc(-n2cnc3cc(-c4ccc(O)cc4)ccc32)c1`, for which the growth with SK-MEL-2 melanoma was 15.8%; with EKVX NSCLC, 42.7%; in the assay with SN12C renal, 31.2%; with UO-31 renal, 26.4%; in the assay with TK-10 renal, 57.1%; in the assay with ACHN renal, 19.9%. For the same molecule, the growth with CAKI-1 renal was 33%; in the assay on A498 renal, -25.1% (active); in the assay on CCRF-CEM leukemia, 24.5%; in the assay with MOLT-4 leukemia it was 10.6%; in the assay on RPMI-8226 leukemia it was 20.2%; in the assay on OVCAR-8 ovarian, 21.8%. Further, the growth in the assay with OVCAR-5 ovarian is 41.1%; in the assay on OVCAR-4 ovarian, 56%; in the assay with SK-OV-3 ovarian it was 34%; in the assay with IGROV1 ovarian, 32.3%; in the assay on HS 578T breast, 16%; in the assay on NCI/ADR-RES ovarian, 7.05% (active).
